# Records with an inconclusive call do not appear. Active and inactive are the calls of the source. How the source made its calls: active means hit-call score of the fitted dose curve at least 0.9, where 1 is the maximum; inconclusive means response in the unintended direction; inactive means score below 0.9.
# Assays:
# [1] = molecular target: human Phosphodiesterase 10 (PDE10), PDE10A (gene 10846) (UniProt Q9Y233); assay: NVS_ENZ_hPDE10: NovaScreen (NVS) Enzymatic Assay for human Phosphodiesterase 10 (PDE10) (AID 2283195)
# Sequence of human Phosphodiesterase 10 (PDE10), PDE10A (gene 10846) (Q9Y233 whole entry, looked up): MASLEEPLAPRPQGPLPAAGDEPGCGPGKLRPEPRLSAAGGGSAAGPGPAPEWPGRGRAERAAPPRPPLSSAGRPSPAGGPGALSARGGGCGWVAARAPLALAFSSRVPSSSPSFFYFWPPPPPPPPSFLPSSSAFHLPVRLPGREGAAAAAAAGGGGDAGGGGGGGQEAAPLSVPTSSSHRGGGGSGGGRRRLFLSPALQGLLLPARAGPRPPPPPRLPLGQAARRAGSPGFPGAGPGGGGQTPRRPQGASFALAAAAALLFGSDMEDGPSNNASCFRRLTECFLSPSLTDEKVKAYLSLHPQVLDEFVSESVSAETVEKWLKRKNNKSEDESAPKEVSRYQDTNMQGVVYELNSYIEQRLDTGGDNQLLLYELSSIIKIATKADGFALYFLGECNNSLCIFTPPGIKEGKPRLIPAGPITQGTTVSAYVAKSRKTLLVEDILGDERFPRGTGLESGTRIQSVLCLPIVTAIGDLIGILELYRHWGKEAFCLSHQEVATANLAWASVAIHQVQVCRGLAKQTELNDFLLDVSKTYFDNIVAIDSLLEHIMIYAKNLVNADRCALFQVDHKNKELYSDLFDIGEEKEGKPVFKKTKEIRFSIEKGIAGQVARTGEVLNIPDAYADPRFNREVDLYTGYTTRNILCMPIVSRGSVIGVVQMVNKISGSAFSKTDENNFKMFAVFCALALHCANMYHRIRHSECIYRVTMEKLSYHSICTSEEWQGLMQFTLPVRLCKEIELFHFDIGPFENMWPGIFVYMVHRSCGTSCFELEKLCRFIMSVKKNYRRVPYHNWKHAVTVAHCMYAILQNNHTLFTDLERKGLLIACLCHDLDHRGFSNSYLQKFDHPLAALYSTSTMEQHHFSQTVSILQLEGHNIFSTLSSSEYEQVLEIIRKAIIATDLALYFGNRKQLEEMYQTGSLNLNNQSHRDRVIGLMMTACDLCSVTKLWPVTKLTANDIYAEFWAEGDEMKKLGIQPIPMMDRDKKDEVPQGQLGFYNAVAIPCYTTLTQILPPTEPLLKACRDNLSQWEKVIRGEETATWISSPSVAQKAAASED
# How it was run: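 Recombinant human PDE10 with fluorescent substrate, 1 h, product separated by electrophoretic mobility shift. Loss of enzyme activity fitted against DMSO; initial screen 25 uM in duplicate, actives run to 50 uM maximum.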
# [2] = molecular target: human Phosphoinositide 3-kinase alpha (PI3Ka), PIK3CA (gene 5290) (UniProt P42336); assay: NVS_ENZ_hPI3Ka: NovaScreen (NVS) Enzymatic Assay for human Phosphoinositide 3-kinase alpha (PI3Ka) (AID 2283196)
# Sequence of human Phosphoinositide 3-kinase alpha (PI3Ka), PIK3CA (gene 5290) (P42336 whole entry, looked up): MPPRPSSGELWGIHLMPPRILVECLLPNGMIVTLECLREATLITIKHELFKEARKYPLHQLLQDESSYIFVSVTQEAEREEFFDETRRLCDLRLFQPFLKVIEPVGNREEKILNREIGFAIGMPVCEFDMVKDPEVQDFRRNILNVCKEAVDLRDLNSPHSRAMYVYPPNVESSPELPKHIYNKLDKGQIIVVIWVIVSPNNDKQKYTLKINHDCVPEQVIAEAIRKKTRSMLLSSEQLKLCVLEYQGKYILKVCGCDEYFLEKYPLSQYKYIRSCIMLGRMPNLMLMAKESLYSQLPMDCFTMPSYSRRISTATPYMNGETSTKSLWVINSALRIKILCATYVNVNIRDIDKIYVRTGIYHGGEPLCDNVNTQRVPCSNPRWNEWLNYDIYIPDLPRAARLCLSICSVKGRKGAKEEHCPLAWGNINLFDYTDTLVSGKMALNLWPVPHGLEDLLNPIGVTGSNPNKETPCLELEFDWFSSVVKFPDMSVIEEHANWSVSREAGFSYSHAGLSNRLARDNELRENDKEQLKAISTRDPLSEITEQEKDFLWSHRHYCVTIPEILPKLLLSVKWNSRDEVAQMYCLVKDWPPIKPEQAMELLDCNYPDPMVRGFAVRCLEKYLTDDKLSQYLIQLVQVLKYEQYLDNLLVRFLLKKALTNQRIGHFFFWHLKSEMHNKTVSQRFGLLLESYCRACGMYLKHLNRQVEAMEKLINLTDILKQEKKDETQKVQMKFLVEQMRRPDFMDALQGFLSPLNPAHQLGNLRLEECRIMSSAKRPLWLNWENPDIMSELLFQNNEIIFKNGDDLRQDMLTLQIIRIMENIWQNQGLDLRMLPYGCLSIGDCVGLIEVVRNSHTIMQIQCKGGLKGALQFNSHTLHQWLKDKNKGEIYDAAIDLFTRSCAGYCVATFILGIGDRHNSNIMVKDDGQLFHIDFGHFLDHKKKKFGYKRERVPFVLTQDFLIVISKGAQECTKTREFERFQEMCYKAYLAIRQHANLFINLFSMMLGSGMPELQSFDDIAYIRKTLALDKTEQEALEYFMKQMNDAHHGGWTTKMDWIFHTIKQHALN
# How it was run: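 Duplicate single-point screen (25 uM), then singleton dose-response (max 50 uM) for compounds meeting the threshold. Cell-free kinase reaction, 1 h; fluorescent mobility-shift readout.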
# [3] = molecular target: human Matrix Metalloproteinase-9 (MMP9), MMP9 (gene 4318) (UniProt P14780); assay: NVS_ENZ_hMMP9: NovaScreen (NVS) Enzymatic Assay for human Matrix Metalloproteinase-9 (MMP9) (AID 2283190);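 further: cell-free recombinant MMP9 protease activity read by fluorescent substrate signal; active means inhibition seen as loss of fluorescence signal versus DMSO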
# Sequence of human Matrix Metalloproteinase-9 (MMP9), MMP9 (gene 4318) (P14780 whole entry, looked up): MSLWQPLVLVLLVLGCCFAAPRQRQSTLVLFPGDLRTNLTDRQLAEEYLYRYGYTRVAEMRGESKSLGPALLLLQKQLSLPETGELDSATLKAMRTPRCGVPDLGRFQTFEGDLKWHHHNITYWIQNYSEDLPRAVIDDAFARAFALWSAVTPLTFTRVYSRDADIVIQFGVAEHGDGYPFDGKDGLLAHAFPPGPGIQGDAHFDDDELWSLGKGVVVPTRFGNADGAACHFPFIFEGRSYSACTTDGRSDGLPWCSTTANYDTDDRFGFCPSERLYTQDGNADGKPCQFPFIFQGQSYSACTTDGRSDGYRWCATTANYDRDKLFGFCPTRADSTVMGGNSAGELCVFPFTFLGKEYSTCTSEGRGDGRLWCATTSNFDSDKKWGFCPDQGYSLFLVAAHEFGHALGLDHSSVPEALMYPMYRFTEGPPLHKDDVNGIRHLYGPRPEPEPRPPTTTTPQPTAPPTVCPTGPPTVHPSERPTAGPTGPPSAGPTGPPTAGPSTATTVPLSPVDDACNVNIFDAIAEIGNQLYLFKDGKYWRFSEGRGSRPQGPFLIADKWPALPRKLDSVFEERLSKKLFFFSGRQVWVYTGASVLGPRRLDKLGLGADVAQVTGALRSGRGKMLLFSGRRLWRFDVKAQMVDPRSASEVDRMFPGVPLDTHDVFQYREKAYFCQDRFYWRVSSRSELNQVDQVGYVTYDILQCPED
# How it was run: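 Screening concentration 25 uM, duplicate wells, then dose series for confirmation. Cell-free enzymatic reaction measured by fluorescence intensity 1 h post-dosing; decreased signal versus DMSO taken as activity.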
# [4] = molecular target: human Thromboxane A2 Receptor (TXA2), TBXA2R (gene 6915) (UniProt P21731); assay: NVS_GPCR_hTXA2: NovaScreen (NVS) G Protein-Coupled Receptor Assay for human Thromboxane A2 Receptor (TXA2) (AID 2283282);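 further: actives reduce bound radioligand signal relative to DMSO baseline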
# How it was run: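 Filter scintillation counting of bound radioligand, human platelet protein, 1 h exposure. Single-concentration duplicates (25 uM) first, concentration-response follow-up for actives. Binding loss scored against DMSO baseline.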
# [5] = molecular target: guinea pig Opioid, Kappa 1 Receptor (OpiateK), OPRK1 (gene 100135587) (UniProt P41144); assay: NVS_GPCR_gOpiateK: NovaScreen (NVS) G Protein-Coupled Receptor Assay for guinea pig Opioid, Kappa 1 Receptor (OpiateK) (AID 2283252);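 further: radioligand displacement from kappa opioid receptor in guinea pig cerebellar membranes; active means reduced radioligand binding relative to DMSO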
# How it was run: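 Guinea pig cerebellar membranes, radioligand displacement with filter-based scintillation counting, 2 h after dosing. Primary screen single concentration 25 uM in duplicate; actives retested in concentration series; loss of binding fitted versus DMSO.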
# [6] = molecular target: human Adenosine A2a Receptor (AdoRA2a), ADORA2A (gene 135) (UniProt P29274); assay: NVS_GPCR_hAdoRA2a: NovaScreen (NVS) G Protein-Coupled Receptor Assay for human Adenosine A2a Receptor (AdoRA2a) (AID 2283256)
# Sequence of human Adenosine A2a Receptor (AdoRA2a), ADORA2A (gene 135) (P29274 whole entry, looked up): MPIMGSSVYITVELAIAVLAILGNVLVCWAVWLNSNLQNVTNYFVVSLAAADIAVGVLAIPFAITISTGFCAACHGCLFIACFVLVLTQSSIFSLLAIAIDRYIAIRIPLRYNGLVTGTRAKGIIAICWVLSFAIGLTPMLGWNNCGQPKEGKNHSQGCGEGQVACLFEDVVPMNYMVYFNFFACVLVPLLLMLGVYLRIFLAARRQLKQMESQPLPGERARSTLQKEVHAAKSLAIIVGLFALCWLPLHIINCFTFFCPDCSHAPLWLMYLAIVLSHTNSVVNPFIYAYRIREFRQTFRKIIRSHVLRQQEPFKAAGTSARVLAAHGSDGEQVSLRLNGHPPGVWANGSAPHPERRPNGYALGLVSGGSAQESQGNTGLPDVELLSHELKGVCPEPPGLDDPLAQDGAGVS
# How it was run: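 Cell-free radioligand binding on membranes from HEK293 expressing the receptor; competitive displacement read 1.5 h after dosing by filter-based scintillation counting. Primary screen in duplicate at 25 uM; actives followed in concentration series, with DMSO as baseline.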
# [7] = molecular target: rat Thyrotropin Releasing Hormone Receptor (TRH), Trhr (gene 25570) (UniProt Q01717); assay: NVS_GPCR_rTRH: NovaScreen (NVS) G Protein-Coupled Receptor Assay for rat Thyrotropin Releasing Hormone Receptor (TRH) (AID 2283329);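 further: hit means lower bound tracer signal versus DMSO baseline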
# How it was run: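 Test compounds are screened at 25 uM in duplicate against radioligand binding in rat forebrain membranes, with active pairs followed up over a concentration range. Detection uses filter-based radiodetection after a 4 h exposure.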
# [8] = molecular target: Muscarinic acetylcholine receptor M2 (Homo sapiens) (UniProt P08172); assay: NVS_GPCR_hM2: NovaScreen (NVS) G Protein-Coupled Receptor Assay for human Muscarinic, M2 Receptor (AID 2283273)
# Sequence of Muscarinic acetylcholine receptor M2 (Homo sapiens) (P08172 whole entry, looked up): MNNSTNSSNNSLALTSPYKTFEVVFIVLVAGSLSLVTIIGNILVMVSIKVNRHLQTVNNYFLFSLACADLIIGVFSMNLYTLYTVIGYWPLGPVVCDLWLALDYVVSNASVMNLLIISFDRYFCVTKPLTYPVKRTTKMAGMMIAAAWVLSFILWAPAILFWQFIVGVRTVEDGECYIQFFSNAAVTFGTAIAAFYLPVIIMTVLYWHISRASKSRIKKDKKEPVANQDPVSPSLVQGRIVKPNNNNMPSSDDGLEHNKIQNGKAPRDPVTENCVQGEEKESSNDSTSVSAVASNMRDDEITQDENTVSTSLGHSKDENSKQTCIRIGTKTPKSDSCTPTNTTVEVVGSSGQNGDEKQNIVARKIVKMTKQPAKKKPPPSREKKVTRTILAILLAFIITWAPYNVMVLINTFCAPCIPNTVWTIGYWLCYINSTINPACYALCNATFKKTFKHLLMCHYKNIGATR
# How it was run: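 Radioligand displacement on human M2 receptor membranes from CHO cells, 1 h incubation, filtration with scintillation counting. Primary screen in duplicate at 25 uM; actives retested in concentration series; loss of signal fitted versus DMSO.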
# [9] = molecular target: human Neurokinin, NK2 Receptor, TACR2 (gene 6865) (UniProt P21452); assay: NVS_GPCR_hNK2: NovaScreen (NVS) G Protein-Coupled Receptor Assay for human Neurokinin, NK2 Receptor (AID 2283278);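 further: actives reduce bound radioligand signal relative to DMSO baseline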
# How it was run: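 Test chemicals displace a radioligand from receptor prepared from CHO cells in a cell-free format, read after 4 hours by scintillation counting on filters. Screening starts at 25 uM in duplicate, and active chemicals then go to concentration series.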
# [10] = molecular target: Sodium channel protein type 1 subunit alpha (Rattus norvegicus) (UniProt P04774); assay: NVS_IC_rNaCh_site2: NovaScreen (NVS) Ion Channel Assay for rat Sodium Channel, Site 2 (NaCh) (AID 2283322);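 further: hit means loss of radioligand binding signal relative to DMSO so AC50 marks displacement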
# How it was run: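 Membranes: rat forebrain. Format: competitive radioligand displacement, filter separation, scintillation readout, 1 h exposure. Primary screen in duplicate at 25 uM; actives retested in concentration series.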
# [11] = molecular target: sheep Cyclooxygenase-1 (Cox1), PTGS1 (gene 443551) (UniProt P05979); assay: NVS_ENZ_oCOX1: NovaScreen (NVS) Enzymatic Assay for sheep Cyclooxygenase-1 (Cox1) (AID 2283239);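 further: actives reduce cyclooxygenase activity so potencies are for inhibitors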
# How it was run: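 Ovine seminal vesicle extract; absorbance (colorimetric) enzyme read-out at 0.66 h post-dose. Primary: single conc 25 uM, duplicate. Follow-up: concentration series on actives. Activity = signal loss vs DMSO baseline.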
# [12] = molecular target: human Vascular Endothelial Growth Factor Receptor 1 (VEGFR1), FLT1 (gene 2321) (UniProt P17948); assay: NVS_ENZ_hVEGFR1: NovaScreen (NVS) Enzymatic Assay for human Vascular Endothelial Growth Factor Receptor 1 (VEGFR1) (AID 2283226)
# Sequence of human Vascular Endothelial Growth Factor Receptor 1 (VEGFR1), FLT1 (gene 2321) (P17948 whole entry, looked up): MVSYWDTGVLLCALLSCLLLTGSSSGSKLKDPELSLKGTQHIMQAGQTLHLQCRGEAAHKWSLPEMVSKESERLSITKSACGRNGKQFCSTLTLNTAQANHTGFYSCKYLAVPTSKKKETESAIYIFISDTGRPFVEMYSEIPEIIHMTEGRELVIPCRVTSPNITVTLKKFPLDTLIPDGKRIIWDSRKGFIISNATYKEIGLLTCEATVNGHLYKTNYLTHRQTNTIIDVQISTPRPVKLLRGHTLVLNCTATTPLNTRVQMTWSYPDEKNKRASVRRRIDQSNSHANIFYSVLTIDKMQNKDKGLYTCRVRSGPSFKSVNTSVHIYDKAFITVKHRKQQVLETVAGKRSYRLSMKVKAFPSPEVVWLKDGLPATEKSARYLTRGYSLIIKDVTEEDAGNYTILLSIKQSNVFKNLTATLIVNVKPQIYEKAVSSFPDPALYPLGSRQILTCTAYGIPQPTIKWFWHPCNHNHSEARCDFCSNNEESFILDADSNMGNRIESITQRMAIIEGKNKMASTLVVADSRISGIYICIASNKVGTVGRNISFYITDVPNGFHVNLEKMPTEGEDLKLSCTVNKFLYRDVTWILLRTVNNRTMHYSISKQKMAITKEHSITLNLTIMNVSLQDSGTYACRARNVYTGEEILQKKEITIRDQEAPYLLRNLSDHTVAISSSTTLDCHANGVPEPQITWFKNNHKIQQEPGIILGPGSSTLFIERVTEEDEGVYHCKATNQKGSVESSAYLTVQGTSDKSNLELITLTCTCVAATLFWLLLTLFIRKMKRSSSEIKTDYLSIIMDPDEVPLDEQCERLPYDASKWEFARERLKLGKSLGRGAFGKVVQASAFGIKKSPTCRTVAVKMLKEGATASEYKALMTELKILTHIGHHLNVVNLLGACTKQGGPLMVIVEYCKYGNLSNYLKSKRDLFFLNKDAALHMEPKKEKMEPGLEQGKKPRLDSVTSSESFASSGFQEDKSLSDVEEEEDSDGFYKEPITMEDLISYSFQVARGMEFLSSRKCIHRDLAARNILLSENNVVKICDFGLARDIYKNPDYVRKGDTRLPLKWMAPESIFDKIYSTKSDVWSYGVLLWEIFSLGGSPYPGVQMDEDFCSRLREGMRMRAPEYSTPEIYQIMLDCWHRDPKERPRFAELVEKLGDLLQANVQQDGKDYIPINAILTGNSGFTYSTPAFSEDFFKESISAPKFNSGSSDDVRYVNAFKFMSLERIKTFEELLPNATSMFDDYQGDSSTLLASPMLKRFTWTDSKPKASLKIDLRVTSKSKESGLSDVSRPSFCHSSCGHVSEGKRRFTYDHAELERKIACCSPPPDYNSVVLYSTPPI
# How it was run: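 Cell-free assay of recombinant human VEGFR1 kinase with substrate, measured 1 h after dosing; fluorescence with electrophoretic mobility-shift separation of substrate and product, referenced to DMSO; primary screen at 25 uM in duplicate, actives then run in concentration series.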
# [13] = molecular target: human Opioid Receptor Mu (Opiate Mu), OPRM1 (gene 4988) (UniProt P35372); assay: NVS_GPCR_hOpiate_mu: NovaScreen (NVS) G Protein-Coupled Receptor Assay for human Opioid Receptor Mu (Opiate Mu) (AID 2283290);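 further: hits lower bound tracer signal versus DMSO meaning displacement of the ligand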
# How it was run: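 Here, radioligand binding to CHO-extracted receptor was measured after 2.5 h using filter-based scintillation detection. Initial single-concentration screening used 25 uM in duplicate with plate controls; confirmed actives went to concentration-response testing.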
# [14] = molecular target: human Adenosine A1 Receptor (AdoRA1), ADORA1 (gene 134) (UniProt P30542); assay: NVS_GPCR_hAdoRA1: NovaScreen (NVS) G Protein-Coupled Receptor Assay for human Adenosine A1 Receptor (AdoRA1) (AID 2283254)
# How it was run: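 Each chemical is first tested twice at 25 uM, actives later in dilution series, against a radioligand bound to human cortex membranes; after 1 h, filter-retained counts are compared with DMSO controls, lower signal indicating displacement.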
structure (smiles),measurement,setting,value
C=CC(=O)OCCCC,AC50,[1],10.2 µM (active)
same,AC50,[2],0.00235 µM (active)
CC(C)CC(C)CC(O)CC(C)C (stereo unspecified),AC50,[3],5.13 µM (active)
same,outcome,[4],inactive
O=C1OC[C@H](Cc2cccc(O)c2)[C@H]1Cc1cccc(O)c1,AC50,[3],5.03 µM (active)
same,AC50,[5],5.5 µM (active)
CC(C)Nc1nc(N)nc(Cl)n1,outcome,[1],inactive
same,AC50,[6],15.6 µM (active)
c1ccc(Oc2ccccc2)cc1,outcome,[3],inactive
same,outcome,[7],inactive
O=CN1CCOCC1,outcome,[1],inactive
same,outcome,[2],inactive
CCC(C)=O,AC50,[3],6.96 µM (active)
same,outcome,[8],inactive
COc1ccc(OC)c(N=Nc2c(O)ccc3ccccc23)c1,AC50,[1],42.3 µM (active)
same,AC50,[9],25 µM (active)
same,outcome,[10],inactive
c1ccc2[nH]cnc2c1,AC50,[3],7.49 µM (active)
same,outcome,[11],inactive
Oc1c(Cl)cc(Cl)c(Cl)c1Cc1c(O)c(Cl)cc(Cl)c1Cl,outcome,[1],inactive
same,AC50,[2],1.96 µM (active)
same,AC50,[12],2.93 µM (active)
same,AC50,[11],15.6 µM (active)
same,AC50,[6],5.67 µM (active)
same,outcome,[4],inactive
same,AC50,[13],6.76 µM (active)
O=C1OC(=O)c2c(Br)c(Br)c(Br)c(Br)c21,outcome,[1],inactive
COc1cccc(OC)c1O,outcome,[1],inactive
OCCCCC(O)CO (stereo unspecified),AC50,[1],40.4 µM (active)
same,AC50,[2],0.803 µM (active)
CCC(C)c1cc([N+](=O)[O-])cc([N+](=O)[O-])c1OC(=O)OC(C)C (stereo unspecified),outcome,[1],inactive
CCOCCOCCOCC,AC50,[3],15.4 µM (active)
CCCCSCCCC,AC50,[1],1 µM (active)
O=[N+]([O-])c1cccc(Cl)c1,AC50,[1],25 µM (active)
same,outcome,[12],inactive
CCCCC(CC)(CO)CO,outcome,[1],inactive
C=CCCCCCCCCCC,outcome,[3],inactive
Cc1ncc([N+](=O)[O-])n1CCO,outcome,[1],inactive
C=C(C)C(=O)OCC(CC)(COC(=O)C(=C)C)COC(=O)C(=C)C,AC50,[3],0.749 µM (active)
same,AC50,[14],24.6 µM (active)
same,AC50,[8],24.6 µM (active)
